# Sampled rows, rich in hits. Any-hit rate of the full collection: about 4.1%.
# 697 NFkB inh = inhibitors of the PMA/ionomycin-induced NF-kB reporter in 697 B cells; AID 435022; 330,000 compounds, 0.33% hits; inhibition, % at 4 µM; 697 B-cell NF-kB luciferase reporter, 16 h; in the data active = inhibition above about 35%
# Mdm2 MdmX PPI = disrupts the human Mdm2-MdmX interaction; 330,000 compounds, 3% hits; inhibition, % at 8 µM; AID 485346; SaOS-2 split-luciferase Mdm2/MdmX complementation, luminescence;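 active = inhibition of at least 50% at 8 µM in the primary screen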
# Jurkat NFkB inh = lowers PMA/ionomycin-induced NF-kB signal in Jurkat cells; 330,000 compounds, 0.53% hits; inhibition, % at 4 µM; PMA/ionomycin-induced NF-kB luciferase reporter, luminescence; AID 435003; in the data active = inhibition above about 50%
# KLF5 inh = suppresses KLF5 promoter-driven expression. 290,000 compounds, 0.23% hits. inhibition, % at 5 µM. DLD-1 KLF5 promoter-luciferase reporter, luminescence;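 active = inhibition above a per-plate limit of that plate's mean compound inhibition plus 3 SD, cut at about 60% in these data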;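 note: 0% = DMSO wells and 100% = LY294002 at 200 µM; higher means less KLF5 promoter-driven luciferase light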
# Gli-Sufu block = Gli-Sufu pathway antagonism | 340,000 compounds, 0.74% hits | inhibition, % at 5 µM | AID 588413 | Sufu-KO-LIGHT fibroblasts, Gli luciferase reporter luminescence;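 active = inhibition above about 55%, limit read from the data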;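 note: 0% = DMSO-treated cells and 100% = wells with medium but no cells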
# aSyn 5UTR inh = MLPCN primary screen, SNCA 5' untranslated region; inhibition, % (tested at 7.5 µM); AID 1813; 300,000 compounds, 0.82% hits; alpha-synuclein 5'UTR reporter, inhibitor activity; in the data active = inhibition above about 60%; inconclusive = no clear call, values can overlap the other calls;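 note: H4 neuroglioblastoma cells stably carrying SNCA 5'UTR luciferase fusion; 0% = DMSO wells and 100% = positive control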
# Gli-Sufu confirm = confirmation of Gli-SUFU pathway antagonists. 2,500 compounds, 40% hits. shares compounds with Gli-Sufu block. inhibition, % at 5 µM. Sufu-KO-LIGHT cells, Gli luciferase reporter, luminescence;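 active = mean inhibition at 5 µM reaching about 45%, limit read from the data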;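 note: plate controls were DMSO-treated cells for no effect and wells lacking cells for full effect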
# SufuKO cytotox = cytotoxicity counter-screen for Gli-SUFU antagonists; shares compounds with Gli-Sufu block; cytotoxicity, % at 5 µM; 2,500 compounds, 32% hits; Sufu-KO-LIGHT cells cytotoxicity, ATP luminescence;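 active = mean cytotoxicity at 5 µM above about 25%, limit read from the data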;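 note: cells exposed to compound overnight for roughly 16 to 18 hours; plate controls were DMSO wells with cells for no effect and medium without cells for full effect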
# Wnt3a cs = Wnt3a reporter inhibition counter-screen; shares compounds with Gli-Sufu block; Wnt-LIGHT cells, Wnt3a-driven luciferase reporter, luminescence; inhibition, % at 6.25 µM; 2,500 compounds, 20% hits; AID 651995;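 active = mean inhibition above about 25%, limit read from the data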
# Active calls of the source: *; ? = inconclusive; / = no result shown.
SMILES,697 NFkB inh,Mdm2 MdmX PPI,Jurkat NFkB inh,KLF5 inh,Gli-Sufu block,aSyn 5UTR inh,Gli-Sufu confirm,SufuKO cytotox,Wnt3a cs
COc1ccccc1CCNC(=O)CNC(=O)c1ccc2ccccc2c1,-11.9,-37.7,0.6,-10.3,56.5*,-6.1,8.7,9.2,-26.6
COCCNc1nc2c(c(=O)n(C)c(=O)n2C)n1Cc1cccc(C(F)(F)F)c1,-9.6,6.5,11.6,-58.5,68.2*,2.4,70.7*,29.0*,27.8*
Cc1ccc(/C(N)=N/OC(=O)c2cccc(F)c2)cc1,-152.3,-59.1,-135.6,-34.4,-2.2,-262.2,/,/,/
COc1ccc(-n2cnc3ccccc32)cc1,-30.9,46.7,-4.3,-25.6,-35.3,-41.5,/,/,/
C=COC(=O)NC1CCc2cc(OC)c(OC)c(OC)c2-c2ccc(SC)c(=O)cc21 (centres undefined),/,/,/,/,66.2*,/,64.4*,63.0*,39.8*
COCc1nnc(NC(=O)c2ccc(S(=O)(=O)N3CCCc4ccccc43)cc2)o1,13.0,28.6,0.0,-2.6,-4.0,-17.7,/,/,/
CCOCC(=O)Nc1cc([N+](=O)[O-])ccc1C,18.0,26.0,6.6,-18.0,91.4*,2.1,16.3,0.2,7.0
O=C(COC(=O)c1ccccc1Nc1ccc(SC(F)F)cc1)NCc1ccco1,-27.8,-3.2,-3.1,-17.3,-22.2,-90.8,/,/,/
Cn1c(CCN2CCN(c3ccccn3)CC2)nc2cc(NC(=O)COc3ccc(Cl)cc3)ccc21,-25.2,47.9,27.0,-0.2,61.1*,35.8,31.5,-10.1,29.0*
Cn1c(=O)c2[nH]c(CCCCCCCCc3nc4ccccc4[nH]3)nc2n(C)c1=O,/,/,/,/,56.6*,/,66.2*,28.0*,-6.7
CC(=O)NS(=O)(=O)c1ccc(NC(=S)NC(=O)C(C)C)cc1,-12.1,9.9,0.0,5.5,92.8*,8.5,31.0,5.4,-14.1
O=c1c(=NNc2ccccc2Cl)c(=O)c2ccccc12,/,/,/,-20.4,28.9,/,/,/,/
COc1ccc(C(CNC(=O)c2cc(F)c(F)c(F)c2F)N2CCOCC2)cc1 (centres undefined),-0.8,10.9,4.7,-38.6,-8.2,10.7,/,/,/
Cc1ccc(SCCN2CCN(C)CC2)cc1,-11.6,10.4,-11.1,-48.2,3.2,-8.3,/,/,/
Cn1c(C(=O)N2CCCCCC2)cc2c(=O)n(C)c3ccccc3c21,0.8,13.2,-31.3,-31.6,-1.3,-9.3,/,/,/
Cc1ccc(-c2nnc(NC(=O)c3ccco3)o2)c(C)c1,-33.7,-8.1,-8.2,/,72.6*,-11.6,3.7,13.3,-14.7
CCOC(=O)c1sc2nc(CC(=O)OC)nc(NCc3ccc(Cl)cc3)c2c1C,5.3,-1.1,29.5,-11.1,55.4*,14.7,53.0*,25.8*,-19.0
O=C1NC2(CCCCCC2)C(=O)N1Cc1ccccc1Cl,-4.2,-38.4,6.0,-12.4,/,9.6,/,/,/
Cc1cc2occ(CC(=O)N(C)CC(=O)Nc3ccccc3Cl)c2cc1C,14.0,-7.3,7.8,/,-2.7,4.3,/,/,/
OC[C@H]1O[C@@H](O[C@@H]2[C@@H](CO)O[C@@](O)(CO)[C@H]2O)[C@H](O)[C@@H](O)[C@H]1O,-18.3,-26.9,-16.3,/,0.0,-0.6,/,/,/
Cc1ccc(C)c(NC(=O)c2ccc(S(=O)(=O)C(F)F)cc2)c1,25.5,9.4,7.3,9.9,-5.8,8.7,/,/,/
Cc1ccc(C)c(-c2cc(C(=O)N/N=C/c3cccnc3)c3ccccc3n2)c1,12.6,13.8,13.9,-17.3,52.2,-18.8,18.9,7.4,-39.9
COc1ccc(C2=COc3ccccc3C(=O)N2)cc1,-5.5,3.5,0.3,-27.6,-2.1,-57.1,/,/,/
O=C(C1CC1)N1CCc2cc(S(=O)(=O)N3CCN(c4ccccc4)CC3)ccc21,-21.8,29.4,6.4,-22.0,2.9,14.0,/,/,/
CC(C)(C)c1cc(C(=O)NCCN2CCCC2)cc(C(C)(C)C)c1,-12.6,25.2,8.9,7.9,9.6,-81.9,/,/,/
CCCNc1nc2c(c(=O)n(C)c(=O)n2C)n1CCc1ccccc1,-40.3,12.6,17.6,2.3,31.7,-16.7,/,/,/
